According to ChEMBL document CHEMBL4513156, “CO-ADD screening of NCPRI (Romania) compounds”:
Entries with a potency or affinity are not part of this list.

How the values were obtained:
Staphylococcus aureus = conditions: Concentration 32 ug.mL-1; ASSAY_TEST Inhibition of Bacterial Growth; detection method Absorption (OD600); MEDIA CAMHB; plate type 384well; NBS; CORNING #3640; time 18 hr
Escherichia coli = conditions: Concentration 32 ug.mL-1; ASSAY_TEST Inhibition of Bacterial Growth; detection method Absorption (OD600); MEDIA CAMHB; plate type 384well; NBS; CORNING #3640; time 18 hr

| Compound | Inhibition (Staphylococcus aureus) [%] | Inhibition (Escherichia coli) [%] |
| --- | --- | --- |
| O=C(NNC(=O)c1cccc([N+](=O)[O-])c1C(=O)O)c1ccncc1 | 23.26 | 20.08 |
| COC(=O)C[C@H]1[C@H](/C=N\NC(=O)c2ccncc2)[C@@H](O[Si](C)(C)C(C)(C)C)C[C@@H]1Cl | 29.13 | 13.69 |
| O=C(NN=CC[C@@H]1[C@@H](/C=C/[C@@H](O)CCc2ccccc2)[C@H](OC(=O)c2ccccc2)C[C@@H]1O)c1ccncc1 | 18.76 | 8.83 |
| NNC(=O)c1ccncc1 [ISONIAZID] | 27.38 | 20.51 |
| O=C(N/N=C/C[C@@H]1[C@@H](/C=N/NC(=O)c2ccncc2)[C@H](O)C[C@@H]1O)c1ccncc1 | 16.7 | 6.29 |
| O=C(N/N=C1\CC[C@@H]2[C@H]1[C@H](OC(=O)c1ccccc1)C[C@@H]2OC(=O)c1ccccc1)c1ccncc1 | 27.83 | 14.7 |
| O=C(NNC(c1ccccc1)(c1ccccc1)c1ccccc1)c1ccncc1 | 1.88 | 5.22 |
| O=C1C[C@H]2[C@H](/C=N/NC(=O)c3ccncc3)[C@H](C[C@@H]2Cl)O1 | 34.06 | 18.17 |
| O=C(NN=CC[C@@H]1[C@@H](/C=C/[C@@H](O)CCc2ccccc2)[C@H](O)C[C@@H]1O)c1ccncc1 | 16.65 | 9.46 |
| O=C(N/N=C/[C@@H]1C[C@H](CO)[C@@H]2CCC[C@@H]21)c1ccncc1 | 23.56 | 14.61 |
| COC(=O)CCCCCC[C@@H]1[C@@H](/C=N/NC(=O)c2ccncc2)[C@H](OC(=O)c2ccccc2)C[C@@H]1O | 26.15 | 14.2 |
| O=C(NNC(=O)c1ccc([N+](=O)[O-])cc1C(=O)O)c1ccncc1 | 30.83 | 15.66 |
| CC(C)(C)[Si](C)(C)OC[C@H]1[C@H](CC=NNC(=O)c2ccncc2)[C@H](O)C[C@@H]1O[Si](C)(C)C(C)(C)C | 21.42 | 11.91 |
| O=C(NNC(=O)[C@@H]1C[C@H](C(=O)O)[C@@H]2CCC[C@@H]21)c1ccncc1 | 31.35 | 13.96 |
| COC(=O)CCCCCC[C@@H]1[C@@H](/C=N/NC(=O)c2ccncc2)[C@H](O)C[C@@H]1O | 12.62 | 6.85 |
| O=C(NN=C[C@H]1[C@@H]2CCO[C@@H]2C[C@@H]1O)c1ccncc1 | 13.82 | 5.67 |
| O=C(NNC(=O)[C@@H]1C[C@H](C(=O)O)[C@@H]2CC=C[C@@H]21)c1ccncc1 | 32.09 | 14.78 |
| O=C(ON/N=C/[C@@H]1[C@@H]2C[C@H](Cl)[C@H]1C[C@H]2O)c1ccncc1 | 25.17 | 12.76 |
| O=C(N/N=C1\C[C@@H]2[C@@H](CO)[C@H]1C[C@H]2Cl)c1ccncc1 | 26.12 | 15.81 |

| Compound | Inhibition (Staphylococcus aureus) [%] | Inhibition (Escherichia coli) [%] |
| --- | --- | --- |
| O=C(NN=C[C@H]1[C@H]2CC(O)OC[C@H]2C[C@H]1O)c1ccncc1 (some centres undefined) | 15.22 | 4.63 |
| O=C(N/N=C/C[C@@H]1[C@@H](/C=C/[C@@H](O)COc2cccc(Cl)c2)[C@H](O)C[C@@H]1O)c1ccncc1 | 27.05 | 14.88 |
| O=C1C[C@@H]2[C@@H](C=NNC(=O)c3ccncc3)[C@@H](C[C@H]2Cl)O1 | 33.55 | 18.72 |
| O=C(N/N=C1/C[C@@H]2[C@@H](C(=O)O)[C@H]1C[C@H]2Cl)c1ccncc1 | 32.79 | 18 |
| O=C(N/N=C/C[C@@H]1[C@@H](/C=C/[C@@H](O)COc2ccccc2)[C@H](O)C[C@@H]1O)c1ccncc1 | 16.08 | 10.98 |
| O=C(N/N=C1/C2C[C@H]3C(C2C(=O)O)[C@@H]13)c1ccncc1 (some centres undefined) | 16.39 | 13.83 |
| O=C(N/N=C1/C[C@H]2[C@H](CO)[C@@H]1C[C@@H]2Cl)c1ccncc1 | 26.26 | 16.12 |
| O=C(N/N=C/C[C@@H]1[C@@H](CO)[C@H](O)C[C@@H]1O)c1ccncc1 | 22.27 | 13.16 |
| O=C(N/N=C1/C[C@@H]2[C@H](COC(c3ccccc3)(c3ccccc3)c3ccccc3)C[C@H](COC(c3ccccc3)(c3ccccc3)c3ccccc3)[C@@H]2C1)c1ccncc1 | -0.42 | 11.41 |
| O=C(N/N=C/CCCO)c1ccncc1 | 10.52 | 5.12 |
| CC(C)(C)[Si](C)(C)O[C@H](/C=C/[C@@H]1[C@@H](CC=NNC(=O)c2ccncc2)[C@@H](O)C[C@H]1O[Si](C)(C)C(C)(C)C)CCc1ccccc1 | 11.86 | 7.54 |
| O=C(NN=CC[C@@H]1[C@@H](COC2CCCCO2)[C@H](OC2CCCCO2)C[C@@H]1O)c1ccncc1 (some centres undefined) | 12.15 | 6.4 |
| O=C(NN=CC[C@H]1[C@H](CO)[C@@H](O)C[C@H]1O)c1ccncc1 | 21.6 | 12.24 |
| O=C(N/N=C1\C[C@@H]2[C@H](COC(c3ccccc3)(c3ccccc3)c3ccccc3)C[C@H](CO)[C@@H]2C1)c1ccncc1 | 13.89 | 6.21 |
| CC(C)(C)[Si](C)(C)OCC1C2C[C@H]3C1[C@@H]3/C2=N/NC(=O)c1ccncc1 (some centres undefined) | 14.57 | 8.28 |
| O=C(N/N=C/COc1cccc(Cl)c1)c1ccncc1 | 8.36 | 6.4 |
| O=C(N/N=C1/C[C@@H]2[C@H](C1)[C@H](OC(=O)c1ccccc1)C[C@@H]2OC(=O)c1ccccc1)c1ccncc1 | 26.15 | 8.09 |
| O=C(N/N=C1/C2C[C@H]3C(C2CO)[C@H]13)c1ccncc1 (some centres undefined) | 21.76 | 11.47 |
